Bioassay records (PubChem)
The list is a sample of the results.
aSyn 5UTR act = Activators working through SNCA 5'UTR binding (MLPCN) | activity score, % (tested at 7.5 µM), hits read low | 300,000 tested, 7.1% active | AID 1814 | alpha-synuclein 5'UTR reporter, activators screen; in the data active = activity score below about -60%
Large screens that a line does not name were inactive.

CCOC(=O)c1sc(NC(=O)c2ccc(C)o2)nc1C	aSyn 5UTR act -287.0
Cc1ccc(N/C=C/C(=O)c2ccco2)c(O)c1	aSyn 5UTR act -158
CCCCNC(=O)C1CCN(Cc2ccc(OCc3ccccc3)cc2)CC1	aSyn 5UTR act -218.9
C=CCn1c(O)c(N=NC(=S)Nc2cccc(C)c2)c2ccccc21	none
CS(=O)(=O)c1nc(-c2cccs2)cc(C(F)(F)F)n1	aSyn 5UTR act -89.9
O=C(Nc1nc(COc2ccccc2)cs1)C12CC3CC(CC(C3)C1)C2	aSyn 5UTR act -147
Cn1cc(/C=C(\C#N)C(=O)Nc2ccccc2O)c2ccccc21	aSyn 5UTR act -118.4
Cc1ccc(-c2nn(-c3ccccc3)cc2C=O)o1	aSyn 5UTR act -88
Nc1ccc(-c2nc3cc([N+](=O)[O-])ccc3o2)cc1	aSyn 5UTR act -146
Cn1c(=O)c(C(=O)Nc2ccccc2S(N)(=O)=O)c(O)c2ccccc21	aSyn 5UTR act -64
Cc1c(C(=O)Nc2ccccc2)cnn1-c1ccccc1	aSyn 5UTR act -68
Cc1cc2c(C)cc(=O)[nH]c2cc1NC(=O)CCl	aSyn 5UTR act -69.8
Cc1cc(C(=O)N/N=C/c2cccc([N+](=O)[O-])c2)c(C)n1-c1ccccc1	aSyn 5UTR act -142
Nc1nnc(SCc2cn3cc(Cl)ccc3n2)s1	aSyn 5UTR act -96.6
C#CC[N+](C)(C)CCCCCCCCC	none
O=C(OCc1nc2ccccc2s1)c1cc2ccccc2oc1=O	aSyn 5UTR act -99.7
Cc1ccc2c(c1)C1CN(C)CCC1N2C(=O)COc1ccc(N(C)C(=O)C(C)(C)C)cc1 (centres undefined)	aSyn 5UTR act -67
CCOC(=O)c1c(C)oc2c1c(C(c1cccnc1)N1CCCCC1)c(O)c1ccccc12 (centres undefined)	aSyn 5UTR act -145.5
O=C(NCc1cccs1)c1csc2ccccc12	aSyn 5UTR act -62
COc1ccc(-c2cc(C(=O)OCC(=O)NC(C)C)c3ccccc3n2)cc1	aSyn 5UTR act -65
Cc1ccc(NC(=O)C2Cc3ccccc3O/C2=N\O)cc1C (centres undefined)	aSyn 5UTR act -127
Cc1ccc2[nH]c(SCC(=O)N3CCOCC3)nc2c1C	aSyn 5UTR act -110.4
c1ccc(N2CCN(c3nc4cc5c(cc4s3)OCO5)CC2)cc1	aSyn 5UTR act -142
[O-]/C(=C(\C(=S)Nc1ccccc1F)[n+]1ccccc1)c1ccc(-c2ccccc2)cc1	aSyn 5UTR act -71
COc1ccc(C(=O)NC(=S)NNC(=O)c2ccc3ccccc3n2)cc1	none
O=c1c(-c2ccc(O)cc2)coc2cc(O)ccc12	aSyn 5UTR act -93
CC(=O)c1c(C)[nH]c(C(=O)OCC(=O)N2CCc3ccccc32)c1C	aSyn 5UTR act -131
CCc1cc(C(c2ccc(OC)c(OC)c2)N2CCOCC2)c(NC(=O)c2ccccc2)s1 (centres undefined)	aSyn 5UTR act -62.0
CC(=O)Nc1cccc(-c2csc(Nc3cc(C)ccn3)n2)c1	aSyn 5UTR act -63
COc1ccccc1NC(=O)/C=C\c1ccco1	aSyn 5UTR act -84
COc1ccc(NC(=O)N2CCCC(c3nc(-c4ccc(OC)cc4)no3)C2)cc1 (centres undefined)	aSyn 5UTR act -93.9
Cc1cccc(-n2ncc3c(N4CCC5(CC4)OCCO5)ncnc32)c1	aSyn 5UTR act -82
COc1cccc2c1OC1(CCN(C(C)C)CC1)N1N=C(c3cccnc3)CC21 (centres undefined)	aSyn 5UTR act -78
COc1ccc2nc3ccccc3nc2c1	aSyn 5UTR act -123
S=C(Nc1nc2c(s1)CCCC2)NC1CC1	aSyn 5UTR act -92
C=CCn1c(C)cc(C(=O)CSc2nc3ccccc3[nH]2)c1C	none
COc1ccccc1NC(=O)C(=O)/C=C(\O)c1ccccc1	aSyn 5UTR act -131
O=C(Nc1ccc2c(c1)CCC2)c1cccc(F)c1	aSyn 5UTR act -143
Cc1cc2ccccn2c1C(=O)c1ccc([N+](=O)[O-])o1	aSyn 5UTR act -147.3
CC(=O)N(C)c1ccc(NC(=O)Nc2ccc(Cl)cc2)cc1	aSyn 5UTR act -135
COc1ccc(/C=C/C(=O)NC(=S)N2CCN(c3ccccc3OC)CC2)cc1	aSyn 5UTR act -160
Cc1cc(N2CCN(c3ccc([N+](=O)[O-])c4cccnc34)CC2)c2ccccc2n1	none
Cc1noc(C)c1COc1ccc(CC(=O)NCc2ccccc2)cc1	none
O=C(CC1C(=O)NCCN1Cc1ccc(F)cc1Cl)NCc1ccon1 (centres undefined)	aSyn 5UTR act -68
CC(=O)c1cccc(NC(=O)c2cnn3ccccc23)c1	aSyn 5UTR act -106
O=C(O)c1ccc(NNC(=S)Nc2cc(C(F)(F)F)ccc2Cl)cc1	aSyn 5UTR act -141
Fc1ccc2nc(Nc3ccccc3)sc2c1	aSyn 5UTR act -172
O=C(OCc1nc2ccccc2s1)c1ccc(Br)s1	aSyn 5UTR act -72.4
O=C(Nc1cccc(Cl)c1)c1ccc(OC(=S)N2CCOCC2)cc1	aSyn 5UTR act -182
CC(C)c1ccc(C(=O)NNC(=O)C2C3CCC(C3)C2C(=O)O)cc1 (centres undefined)	aSyn 5UTR act -115
O=C(Nc1ccccn1)c1ccc(NC(=O)c2ccco2)cc1	aSyn 5UTR act -141
